# Measurements published in PubChem BioAssay (NCI).
# This is part of a sample that, as a whole, favours compounds with a hit. Of some 79,000 tested, about 15% had one in any assay. Unmarked numbers belong to inactive results. Calls of active or inactive are those of the source. Rule as the data show it: active = growth inhibition above about 70%; inactive = the rest.
# Experiments:
# [1] = NCI Yeast Anticancer Drug Screen. Data for the rad50 strain (AID 155);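 also: 0% = growth of vehicle-only cultures of the same strain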; conditions: S. cerevisiae rad50 strain growth inhibition, active compounds read high
# Procedure, shortened: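 Inhibition values express reduced yeast growth in compound-treated cultures relative to vehicle-treated controls.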
# [2] = NCI Yeast Anticancer Drug Screen. Data for the mec2-1 strain (AID 157); conditions: S. cerevisiae mec2-1 strain, active compounds read high
# Procedure, shortened: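 Strain: mec2-1 (DNA repair/cell cycle alteration). Compound exposure, then growth measured; inhibition expressed relative to vehicle.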
# [3] = NCI Yeast Anticancer Drug Screen. Data for the sgs1 mgt1 strain (AID 161);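 also: 0% = growth of cultures given vehicle only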; conditions: S. cerevisiae sgs1 mgt1 strain, active compounds read high
# Procedure, shortened: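 Test agents were incubated with a DNA-repair-mutant yeast strain. Growth was then read and compared against vehicle-treated controls.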
# [4] = NCI Yeast Anticancer Drug Screen. Data for the cln2 rad14 strain (AID 165);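 also: 0% = growth equal to vehicle treated cultures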; conditions: S. cerevisiae cln2 rad14 strain, active compounds read high
# Procedure, shortened: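 Compounds are applied to the cln2 rad14 yeast strain, and growth is then compared with that of vehicle-treated cultures to give inhibition.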
# [5] = NCI Yeast Anticancer Drug Screen. Data for the bub3 strain (AID 167); conditions: S. cerevisiae bub3 mutant strain, active compounds read high
# Procedure, shortened: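 Steps: expose the mutant yeast strain to compound; grow alongside vehicle-treated cultures; measure growth; express inhibition against the vehicle cultures.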
# [6] = NCI Yeast Anticancer Drug Screen. Data for the mlh1 rad18 strain (AID 175); conditions: S. cerevisiae mlh1 rad18 strain growth inhibition, active compounds read high
# Procedure, shortened: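 Read-out is yeast growth inhibition, calculated against vehicle-only controls. The compound was applied to a strain engineered with DNA damage repair alterations.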
# [7] = at 5.0 µM (retest, dose inferred, filed as 0.5)
# [8] = at 50.0 µM (retest, dose inferred, filed as 5.0)
Structure (SMILES),"growth inhibition [1, 7]","growth inhibition [1, 8]",growth inhibition ([1]; at 50.0 µM),"growth inhibition [2, 7]","growth inhibition [2, 8]",growth inhibition ([2]; at 50.0 µM),"growth inhibition [3, 7]","growth inhibition [3, 8]",growth inhibition ([3]; at 50.0 µM),"growth inhibition [4, 7]","growth inhibition [4, 8]",growth inhibition ([4]; at 50.0 µM),"growth inhibition [5, 7]","growth inhibition [5, 8]",growth inhibition ([5]; at 50.0 µM),"growth inhibition [6, 7]","growth inhibition [6, 8]",growth inhibition ([6]; at 50.0 µM)
O=C1Oc2ccccc2C(=O)/C1=C/N1C(=O)/C(=C/c2ccccc2)NC1=S,-23%,31%,66.7%,-25%,27%,43.3%,-15%,42%,71.7% (active),4%,37%,60.6%,-6%,45%,53.5%,-33%,40%,54%
Cc1cccc(N2CCN(CC(O)COc3ccc4ccccc4c3)CC2)c1 (configuration not stated),-6%,-7%,80.7% (active),13%,18%,72.1% (active),-3%,12%,97.7% (active),-4%,-6%,60.1%,-5%,4%,41.1%,26%,28%,90% (active)
O=C(Nc1c(Cl)cccc1Cl)OCc1ccc2c(c1)OCO2,46%,54%,35.8%,33%,32%,48.6%,44%,53%,50%,33%,43%,14.3%,46%,73% (active),43%,41%,42%,35.9%
O=c1cc(-c2cccc(OCc3ccccc3)c2)[nH]c2cc3c(cc12)OCO3,19%,6%,21.3%,16%,12%,-21.4%,21%,16%,17.1%,0%,11%,5.75%,14%,6%,19.9%,22%,10%,-51.5%
O=C(O)/C=C/C(=O)Nc1cccc2ccccc12,40%,40%,6.35%,44%,49%,35.9%,21%,100% (active),55.5%,39%,100% (active),2.25%,64%,100% (active),55%,26%,44%,16.8%
Clc1ccc2nc(CCSCCc3nc4ccc(Cl)cc4[nH]3)[nH]c2c1,5%,97% (active),87.8% (active),7%,98% (active),98.7% (active),7%,97% (active),82% (active),-15%,99% (active),59.9%,-10%,98% (active),94.8% (active),0%,98% (active),97.9% (active)
CCCCCC(C)NCCOC(=O)c1ccccc1 (configuration not stated),3%,78% (active),50.8%,-13%,82% (active),-10.7%,-8%,79% (active),59.4%,0%,26%,67.2%,3%,84% (active),75.5% (active),18%,89% (active),40.5%
CCCCNc1ccc(-c2c(N)nc(N)nc2CC)cc1[N+](=O)[O-],-7%,0%,62.4%,-16%,2%,17.6%,-9%,15%,57%,-34%,8%,27.1%,-4%,-1%,-0.35%,-9%,-16%,62.8%
CCOCCNCc1ccc(Cl)c(Cl)c1,-145%,-89%,4.05%,-47%,-51%,0.1%,-60%,-90%,2.7%,-51%,-53%,21.1%,-67%,-50%,-5.85%,-144%,-85%,-7.9%
